Assay results as given in PubChem BioAssay (Tox21).
Several values for one entry are separate records, joined by “and”; a condition that tells them apart may be missing. Identical values can stand only once. Records with an inconclusive call do not appear. A call without a number means that no potency is given here. More than one record can exist for a structure, and the calls need not agree. Activity calls are given as the source filed them. The call rests on the fitted dose curve.

Test: qHTS assay to identify small molecule agonists of the NFkB signaling pathway - cell viability counter screen (AID 1159515); further: nearly all actives have a fitted effect of over 55% in size
Conditions: NFkB-bla ME-180 viability, CellTiter-Glo luminescence, 5 h; series mostly up to 61 µM
In short: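 Luminescence from CellTiter-Glo (30 min, room temperature) gives viability, measured in the same wells as the beta-lactamase reporter read. Cells were NFkB-bla ME-180, 2,000 per well, treated 5 hr with compounds.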
Potency means the concentration at half of the fitted maximal effect.

SMILES | Potency
Cc1cc(Cl)ccc1OCC(=O)O | inactive
CNC | inactive
C[C@]12CCC(=O)C=C1CC[C@@H]1[C@@H]2CC[C@]2(C)C(=O)CC[C@@H]12 | inactive
O=C(O)c1nc(Cl)ccc1Cl | inactive
CCn1cc[n+](C)c1C | inactive
CCC[N+]1(C)CCCC1 | inactive
COCC(=O)N(c1c(C)cccc1C)C(C)C(=O)OC (configuration not stated) | inactive
CC[N+](CC)(CC)CC | inactive
CCCn1cc[n+](C)c1 | inactive
O=C(O)CCl | inactive
C[N+](C)(C)Cc1ccccc1 | inactive
CCCC[n+]1ccccc1C | inactive
CCC(=O)C(CC(C)N(C)C)(c1ccccc1)c1ccccc1 (configuration not stated) | 43.8 µM (active) and inactive
CCCC[n+]1ccccc1 | inactive
Oc1cccc2cccnc12 | inactive and 977 nM (active)
CCOP(=S)(OCC)Oc1ccc2c(C)c(Cl)c(=O)oc2c1 | inactive

SMILES | Potency
Nc1ccc(Cl)cc1 | inactive
Cc1cc(-c2ccc(N)c(C)c2)ccc1N | inactive
CCCCCC[n+]1ccccc1 | inactive
Nc1ccc(-c2ccc(N)cc2)cc1 | inactive
C1CCC(NC2CCCCC2)CC1 | inactive
OCCOc1ccccc1 | inactive
CCCC[N+]1(C)CCCC1 | inactive
Nc1ccccc1 | inactive
Cc1cc(Cl)ccc1N | inactive
CCCCCCn1cc[n+](C)c1 | inactive
O=c1[nH]c(=O)n(Cl)c(=O)n1Cl | inactive
COc1ccc(N)cc1 | inactive
O=P1(N(CCCl)CCCl)NCCCO1 (configuration not stated) | inactive
COc1ccccc1N | inactive
O=[N+]([O-])c1ccccc1O | inactive
COP(=O)(OC)OC=C(Cl)Cl | inactive
